Hits are enriched below; roughly 21% of the tested compounds scored in any of these assays.
Pf growth 96h = P. falciparum growth inhibition at 96 hour, primary screen for plastid delayed-death inhibitors. P. falciparum luciferase reporter growth, 96 h. Potency, µM (series often up to 28.7 µM), without a hit: at the top dose activity change, negative = inhibition, hits mostly inhibitors. 320,000 tested, 6.9% active. AID 504834; further: potency means the concentration at half of the fitted maximal effect; on the % scale 0 is the no-effect control and ±100 the full control effect
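P. falciparum expressing integrated firefly luciferase grown in erythrocytes (2% hematocrit, 0.05% parasitemia final) with compounds for 96 hours at 37 C, 5% CO2. Growth inhibition read as loss of luminescence after adding luciferase detection reagent.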
Pf growth 48h = inhibits P. falciparum growth in the first generation, 48 h; P. falciparum luciferase growth in erythrocytes, 48 h; Potency, µM (top dose mostly 28.7 µM), inactives show at the top dose activity change, negative = inhibition, actives largely listed as inhibitors; 310,000 tested, 5.9% active; AID 504832; further: potency means the concentration at half of the fitted maximal effect; on the % scale 0 is the no-effect control and ±100 the full control effect
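Luciferase-expressing parasites in RBCs, 2% Hct / 0.1% parasitemia final; RPMI 1640 + 0.5% Albumax; 37 C, 5% CO2, one generation; luminescence read-out, lower signal = inhibition.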
CHX counter = counter-screen hit for Shiga toxin inhibitors, cycloheximide. cell reporter, cycloheximide protein synthesis inhibition counterscreen. max response, %. 300,000 tested, 12% active. AID 2314; in the data active means max response mostly above about 13%, no sharp cut-off; inactive means mostly below about 14%; further: read at 38.3 µM for the half of the compounds with a filed dose; 0% is about no effect
Shiga toxin inh = Shiga toxin inhibition | Vero cells, Shiga toxin protein synthesis inhibition reporter | inhibition, % at 38.7 µM | 290,000 tested, 9.2% active | AID 2315; in the data active means inhibition mostly above about 28%, no sharp cut-off; inactive means mostly below about 43%; further: 0% is about no effect
NS1 function inh = blocks influenza NS1 protein function; Potency, µM (top dose mostly 46.1 µM), without a hit: top-dose activity, positive = more growth; 270,000 tested, 0.4% active; AID 2326; calls by dose curve; further: potency means the concentration at half of the fitted maximal effect; actives are rising curves; nearly all actives have a fitted effect of over 50% in size
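S. cerevisiae expressing influenza A NS1, grown in glucose, washed, then diluted 1:100 into pH 6.0 -URA galactose medium with 23 nl compound. Growth recovery read as OD600; NS1-free strain serves as control.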
SARS PLP yeast = blocks SARS-CoV papain-like protease in a yeast assay. S. cerevisiae expressing SARS-CoV PLpro, growth rescue. Potency, µM (titrated, usually from 32.9 µM), for the others: at the top dose activity, positive = growth rescue, hits mostly activators. 330,000 tested, 0.19% active; calls by dose curve; further: potency means the concentration at half of the fitted maximal effect; 0% is about no effect; nearly all actives have a fitted effect of over 55% in size
Starred values were filed as active, the others as inactive; u = inconclusive; x = no result shown; + = active, no number; [ ] = dose if it differs, or a comment. Unless noted, the call rests on the fitted dose curve; in most records, active means well fitted inhibition curve with a large enough effect; inconclusive means small, poorly fitted or top-dose-only effect, or another doubt; inactive means no such curve, though single readings can be large or run the other way.

SMILES	Pf growth 96h	Pf growth 48h	CHX counter	Shiga toxin inh	NS1 function inh	SARS PLP yeast
CCCN1CCC(=O)N([C@H](CSc2ccccc2)CC(C)C)CC1	u	61%	45*	42*	-5%	5%
Nc1nnnn1CCO	x	x	x	x	3%	x
Cc1cc2c3c(c1)C1(C(=O)N3C(C)(C)CC2C)C(C#N)=C(N)Oc2cc(O)ccc21 (stereo not given)	x	12µM*	2	-15	-2%	3%
COc1ccc(-c2noc(CN3CCC(Cc4ccccc4)CC3)n2)cc1	x	10%	-2	-6	-22%	-6%
CCCCN1C2=C(C(=O)CCC2)C(c2ccc(Cl)c(Cl)c2)C2=C1c1ccccc1C2=O (stereo not given)	u	u	10	-15	11%	1%
CC(=O)N(C(C)=O)c1nc(-c2ccccc2)cn1/N=C/c1ccccc1	9%	5%	0	27	-45%	-1%
CCOC(=O)c1cnn(-c2cccc(Cl)c2)c1N	27%	55%	34*	61*	-12%	-3%
CCCCC1=CC2=CC(=O)C(C)(OC(=O)CC)C(=O)C2=CN1CCCCO (stereo not given)	u	42%	-5	-4	4%	-1%
COc1cc(NC(=O)c2cc(C)no2)cc(OC)c1OC	22%	9%	-3	-2	0%	7%
CCOC(=S)SCc1cn2ccccc2n1	-11%	-3%	30*	42*	x	-2%
CCOc1c(CNCCCSc2nc(C)cc(C)n2)cccc1OC	u	1%	-3	-5	2%	-5%
O=C(CNS(=O)(=O)c1ccc(Cl)c(C(F)(F)F)c1)NC1CCCCC1	-10%	-21%	x	x	x	0%
Cc1ccc(/C=N/NC(=O)c2cccc(NC(=O)c3ccccc3C)c2)o1	123%	-7%	-1	-5	-4%	-1%
CCc1ccc(N(C(=O)c2csnn2)C(C(=O)NC(C)(C)C)c2ccccn2)cc1 (stereo not given)	u	25%	29*	76*	4%	-2%
Cc1ccc(C(=O)Nc2nc(-c3cccnc3)cs2)o1	63%	34%	22	26	11%	-1%
Cc1nc(NC(=O)CSc2nnc(-c3ccc4c(c3)OCO4)o2)c(Cl)cc1Cl	9%	77%	19*	+	18%	-14%
CCCOC(=O)Nc1nnc(CCC)s1	x	60%	13	40	-1%	u
CNC(=O)ON(C(=O)NC)C1N(C)C(=S)SC1(C)C (stereo not given)	x	6%	13*	22	-75%	-8%
Cc1cc(C(=O)NCc2ccc3c(c2)OCO3)ccc1[N+](=O)[O-]	87%	1%	25*	23	10%	-1%
CC(C)(C)c1ccc(-n2ncc3c2CCCC3NC(=O)C2(C(N)=O)CC2)cc1 (stereo not given)	13µM*	-14%	8	8	13%	3%
COc1ccc(Oc2nnnn2-c2ccccc2)cc1	76%	62%	32*	31*	-6%	12%
CCOC(=O)C(=O)Nc1nc(-c2ccc3c(c2)CCN3C(=O)C2CC2)c(C)s1	-25%	5%	20*	47	9%	-1%
COc1ccc2cc(CN(Cc3ccco3)Cc3nnnn3C3CCCCC3)c(=O)[nH]c2c1	8%	u	1	-9	4%	-9%
COc1cc(/C=N/NC(N)=O)cc([N+](=O)[O-])c1O	37%	22%	-1	-3	7%	1%
O=C(Nc1ccc(S(=O)(=O)NCc2ccco2)cc1)C1CCCCC1	22%	0%	14	1	3%	1%
SMILES	Pf growth 96h	Pf growth 48h	CHX counter	Shiga toxin inh	NS1 function inh	SARS PLP yeast
CC[C@H]1OC(=O)[C@H](C)[C@@H](O[C@H]2C[C@@](C)(OC)[C@@H](O)[C@H](C)O2)[C@H](C)[C@@H](O[C@@H]2O[C@H](C)C[C@H](N(C)C)[C@H]2O)[C@](C)(OC)C[C@@H](C)C(=O)[C@H](C)[C@@H](O)[C@]1(C)O	x	x	-2	-7	x	2%
Cc1ccccc1C(=O)Nc1ccccc1NC(=O)c1ccccc1Br	-7%	u	-4	1	0%	2%
COc1ccccc1C(CC(=O)O)NS(=O)(=O)c1ccc2c(c1)N(C(C)=O)CC(C)O2 (stereo not given)	u	3%	1	-3	12%	0%
O=C(Nc1nnc(Cc2ccccc2)s1)C1CCN(C(=O)c2ccco2)CC1	8%	-10%	8	-2	-7%	0%
CCCNC(=O)c1ccc(COc2ccc(C(C)(C)C)cc2)o1	-2%	u	40*	94*	-6%	-6%
Cc1nn(CCCC(=O)Nc2cc(Oc3ccccc3)cc([N+](=O)[O-])c2)c(C)c1[N+](=O)[O-]	53%	-13%	-1	-9	20%	-22%
